Screening results (PubChem BioAssay)
Hits are enriched below; roughly 2.4% of the tested compounds scored in any of these assays.
Cruzain noTriton: qHTS Assay for Promiscuous and Specific Inhibitors of Cruzain (without detergent). purified cruzain, Z-FR-AMC fluorescence, no detergent. Cruzipain (Trypanosoma cruzi), P25779. Potency, µM, without a hit: max response, negative = inhibition, most hits filed as inhibitors. AID 1476, 2009. 200,000 tested, 2.3% active;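 further: plate controls were enzyme without inhibitor for no effect and buffer without enzyme for full effect; nearly all actives have a fitted effect of over 40% in size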
Target sequence (P25779 123-467 limits assumed): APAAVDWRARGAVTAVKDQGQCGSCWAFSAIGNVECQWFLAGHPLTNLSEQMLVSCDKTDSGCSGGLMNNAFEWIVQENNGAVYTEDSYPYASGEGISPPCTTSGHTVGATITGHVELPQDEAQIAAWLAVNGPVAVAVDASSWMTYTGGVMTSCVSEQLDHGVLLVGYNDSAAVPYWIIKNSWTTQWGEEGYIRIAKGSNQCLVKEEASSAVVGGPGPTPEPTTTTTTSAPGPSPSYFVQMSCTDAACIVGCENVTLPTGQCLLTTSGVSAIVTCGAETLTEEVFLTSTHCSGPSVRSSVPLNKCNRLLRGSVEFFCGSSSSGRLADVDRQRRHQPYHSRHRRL
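Purified cruzain at 1.5 nM, pre-incubated 15 min with compound at room temperature in 100 mM sodium acetate pH 5.5, 5 mM DTT, 0.00005% Triton X-100. Reaction started with 2 uM Z-FR-AMC; AMC fluorescence increase over 60 s gives rate.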
Cruzain Triton: qHTS Assay for Promiscuous and Specific Inhibitors of Cruzain (with detergent). Cruzipain (Trypanosoma cruzi), P25779. purified cruzain, Z-FR-AMC fluorescence, 0.01% Triton. Potency, µM, inactives show max response, negative = inhibition, usual class: inhibitors. 200,000 tested, 0.43% active. AID 1478, 2009;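 further: plate controls were neutral wells for no effect and buffer without enzyme for full effect; nearly all actives have a fitted effect of over 40% in size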
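Cysteine protease activity tested under reducing, mildly acidic conditions (100 mM sodium acetate pH 5.5, 5 mM DTT) plus 0.01% Triton X-100. Cruzain 1.5 nM; substrate Z-FR-AMC 2 uM; 15 min compound preincubation at room temperature.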
* = called active by the depositor; ? = inconclusive; ! = not active in a repeat. The call rests on the fitted dose curve; in most records, active means well fitted curve in the direction sought with a large enough effect; inconclusive means small, poorly fitted or top-dose-only effect, or another doubt; inactive means no such curve, though single readings can be large; an effect the other way counts as inactive or inconclusive. Potency means the concentration at half of the fitted maximal effect.

SMILES | Cruzain noTriton | Cruzain Triton
COc1ccc(C2CC(c3ccc4ccccc4c3OC(C)=O)=NN2C(=O)/C=C/c2ccccc2)cc1 (stereo not drawn) | 7.9µM* | -1%
Cc1cccc(NC(=O)CN2C(=O)N/C(=C/c3ccc(C)s3)C2=O)c1 | 4µM* | -4%
COc1cccc(C2CC(c3cccs3)=NN2C(=O)CSc2nc3c(cnn3-c3ccc(F)cc3)c(=O)[nH]2)c1OC (stereo not drawn) | ? | 3.5µM*
CCn1ccc2cc(S(=O)(=O)N3CCC(C(=O)NCc4ccc(OC(C)C)cc4)CC3)ccc21 | -8% | -4%
CCOC(=O)c1cc2c(=O)n3ccccc3nc2n(CC2CCCO2)c1=NC(C)=O (stereo not drawn) | 10µM* | 32µM*
[N-]=[N+]=CC(=O)CC[C@H](N)C(=O)O | -4% | 1%
Cc1ccc(Cl)cc1NC(=O)Cn1nnc2sc3c(c2c1=O)CCC(C(C)(C)C)C3 (stereo not drawn) | 25µM* | -4%
O=C(O)c1ccc(CO)o1 | -2% | 5%
COc1ccccc1/C=C/c1nc(C#N)c(N2CCCCC2)o1 | -1% | -25%
CC(C)N(C(=O)Cn1cc(SCC(=O)Nc2ccccc2F)c2ccccc21)C(C)C | -14% | -6%
CCCCSc1nc(-c2ccc(OC)cc2)ccc1C#N | -4% | -1%
COCCn1c(=O)cnc2cnc(Nc3ccccc3)nc21 | -9% | -7%
Cc1ccnc(NC(=O)c2ccc(COc3ccc(Cl)cc3)o2)c1 | 1% | -6%
CC(=O)c1ccc(NS(=O)(=O)c2ccc(C)cc2)cc1 | 6% | 1%
O=C(Nc1ccc(S(=O)(=O)N2CCCCC2)cc1)C1CCCN(C(=O)c2ccc(Cl)cc2)C1 (stereo not drawn) | -3% | -6%
COc1ccc(C(=O)c2sc3nc(-c4ccccc4)ccc3c2N)cc1OC | 2% | -5%
CC(C)NC(=O)c1cc2cc([N+](=O)[O-])ccc2s1 | 9% | 2%
COc1ccc(C(=O)Nc2nnc(SCc3cc(=O)c4cccc(F)c4[nH]3)s2)cc1 | -21% | 1%
Cc1ccc(N/N=C(/Sc2nnnn2-c2ccccc2)C(=O)c2ccccc2)cc1 | 32µM* | -5%
CCOc1ccccc1NC(=O)N1CCc2c(sc3c2CCCC3)C1c1ccccc1 (stereo not drawn) | -21% | 1%
O=[N+]([O-])c1ccc(-c2cn(-c3ccc(Cl)cc3)c(=S)[nH]2)cc1 | ? | -1%
CC(C)C(c1nnnn1C1CCCCC1)N1CCc2ccccc21 (stereo not drawn) | 13% | -1%
CCOc1ccc(OCC)c(NC(=O)CCS(=O)(=O)c2ccc(Br)s2)c1 | 6% | -7%
CCc1c(C)sc2c1CCN(Cc1ccccc1)C2c1ccccc1 (stereo not drawn) | 0% | -6%
CCOc1cc(/C=N/N=C(\N)c2nonc2N)cc(Br)c1OCc1cccc2ccccc12 | 6.3µM* | 4%
SMILES | Cruzain noTriton | Cruzain Triton
COc1ccc(-n2c(=O)c(-c3ccccc3)nc3cnc(N4CCOCC4)nc32)cc1 | -2% | -1%
O=C(Nc1ccc(-c2cn3ccccc3n2)cc1)c1ccco1 | -6% | -8%
CCc1ccc(OCc2nnc(NC(=O)c3cccs3)s2)cc1 | 13µM* | 2%
CN1/C(=C\C(=O)COC(=O)CNC(=O)c2ccccc2F)C(C)(C)c2ccccc21 | 20µM* | 22µM*
COc1ccc(C2Nc3ccccc3C(=O)N2Cc2ccco2)cc1COc1ccc([N+](=O)[O-])cc1 (stereo not drawn) | ? | 0%
CCOc1ccccc1NC(=O)C(C)Sc1cc(-c2ccccc2)nc(C)n1 (stereo not drawn) | -6% | -7%
CCCCc1cc(=O)oc2c(CN(CC)CC)c(O)c(Cl)cc12 | ? | 28µM*
Cc1cc(C)c(S(=O)(=O)NCc2csc(-c3ccccc3)n2)c(C)c1 | 5% | -10%
Cc1cc(C)cc(OCC(=O)Nc2ccc(N3CCN(C(=O)c4ccco4)CC3)cc2)c1 | 5% | -7%
O=C(Nc1ccc2c(c1)OCO2)C1Cc2ccccc2CN1S(=O)(=O)c1cccs1 (stereo not drawn) | 25µM* | -3%
CNc1nc(-c2ccoc2)nc2ccccc12 | -25% | -6%
Cc1cc(Br)c(OCc2ccc(C(=O)N/N=C3\CC(=O)CC(C)(C)C3)cc2)c(Br)c1 | 10µM* | -1%
Nc1ccncc1 | 3.5µM*! | 3.2µM*!
O=C(c1ccc(-c2ccc(Cl)cc2)o1)N1CCN(c2ccc([N+](=O)[O-])cc2Cl)CC1 | 7.9µM* | -4%
COc1cccc(-c2nc(S(=O)(=O)c3ccccc3)c(N3CCCCC3)o2)c1 | -1% | -7%
Cc1ccccc1NC(=O)/C(=C/c1ccccc1)c1ccccc1 | -5% | -1%
Cc1ccc(C)c(NC(=S)NC(NC(=O)Cc2cccc3ccccc23)C(Cl)(Cl)Cl)c1 (stereo not drawn) | 7.9µM* | -2%
Cc1ccc(N(C)C(=O)c2cc(S(=O)(=O)N3CCOCC3)cn2C)cc1 | 7% | -2%
CC[C@H]1C2=C3C(CC[C@H]4C(OCc5ccc(F)cc5C(F)(F)F)OC[C@](C)([C@@H]34)N(C(=O)OC(C)(C)C)C2)C2COC(=O)OCC21 (stereo partly drawn) | ? | -8%
COc1cc(CCNC(=O)c2ccc3c(c2)c(C)c(C)n3Cc2cccc(C)c2)cc(OC)c1OC | -8% | -1%
CN(C)S(=O)(=O)c1ccc(C(=O)Nc2nnc(Cc3ccccc3)s2)cc1 | -24% | 3%
CCN(CCO)c1ncnc2c1sc1nc(C(C)C)c3c(c12)CC(C)(C)OC3 | ? | -1%
Cc1ccc(C2=NN(CC(=O)NCc3ccccn3)C(=O)CC2)cc1 | 2% | -3%
N#Cc1c(N)nc(SCc2ccncc2)c(C#N)c1-c1cccs1 | 25µM* | -6%
CCOC(=O)Cc1csc(N/N=C/c2ccccc2)n1 | 1% | -7%
SMILES | Cruzain noTriton | Cruzain Triton
Cc1ccccc1NC(=O)C1CCN(C(=O)c2ccc(F)cc2)CC1 | 7% | -3%
FC(F)(F)c1cc(-c2ccccc2)nc(NC2CCCC2)n1 | -6% | -1%
O=C(NCCc1ccccc1Cl)c1ccc(Cn2c(=O)c3cccn3c3cccnc32)cc1 | -2% | 2%
Cc1cccc(C(=O)N2CCc3cc(CNC(=O)c4cc5ccccc5[nH]4)ccc32)c1 | 32µM* | -1%
Cc1ccc2nc(/C(C#N)=C/c3ccc(-c4cccc(Cl)c4)o3)[nH]c2c1 | 13µM* | ?
CCN(CC)S(=O)(=O)c1ccc2c(c1)N(CC(=O)N1CCN(c3ccc(OC)cc3)CC1)C(=O)CO2 | 36% | 0%
CCCCCOc1ccccc1C(=O)NCCC(=O)O | 11% | 4%
O=c1oc2ccccc2cc1-c1csc(Nc2nc3ccc(F)cc3s2)n1 | 6% | -6%
COc1ccccc1C(=O)NCC(c1ccc(N(C)C)cc1)N1CCc2ccccc21 (stereo not drawn) | ? | -11%
CC(=O)Nc1ccc(NC(=O)C(Cc2ccccc2)NS(=O)(=O)c2ccc3c(c2)oc(=O)n3C)cc1 (stereo not drawn) | ? | 1%
COc1ccc(C)cc1N(C)C(=O)c1sc2nc3n(c(=O)c2c1C)CCCCC3 | 13% | -5%
O=C(c1ccccc1)c1nn(-c2ccccc2)c2nnc(Cc3ccccc3)c(=O)n12 | 25µM* | -3%
C#CCOC(=O)/C(=C/C=C/c1ccccc1)NC(=O)c1ccccc1 | 13µM* | 7.1µM*
CCOC(=O)c1ccc(N2CCN(c3cc(Cl)ccc3C)CC2)c(NC(=O)Nc2ccc(OCC)cc2)c1 | -1% | 0%
CCOC(=O)CSc1nc2cc(C(=O)NCc3ccco3)ccc2c(=O)n1-c1ccc(F)cc1 | 10µM* | -1%
